Test results from PubChem BioAssay AID1224865 (Sanford-Burnham Center for Chemical Genomics, 2016).
“And” between values parts separate entries of the source, which are not always exact repeats. Identical values can stand only once. In all, about 360,000 compounds went through this assay and about 1,100 (0.31%) were called active. No stated cut-off is given here; in the data, active means activity change above about 30% (passing the limit was not always enough); inactive means the rest. The list comes from a sample in which actives are over-represented; it also holds similar structures and randomly drawn compounds. A structure can be active in one record and inactive in another.

Target: Hepatocyte nuclear factor 4-alpha (Homo sapiens) (UniProt P41235)
Sequence (P41235 whole entry, looked up): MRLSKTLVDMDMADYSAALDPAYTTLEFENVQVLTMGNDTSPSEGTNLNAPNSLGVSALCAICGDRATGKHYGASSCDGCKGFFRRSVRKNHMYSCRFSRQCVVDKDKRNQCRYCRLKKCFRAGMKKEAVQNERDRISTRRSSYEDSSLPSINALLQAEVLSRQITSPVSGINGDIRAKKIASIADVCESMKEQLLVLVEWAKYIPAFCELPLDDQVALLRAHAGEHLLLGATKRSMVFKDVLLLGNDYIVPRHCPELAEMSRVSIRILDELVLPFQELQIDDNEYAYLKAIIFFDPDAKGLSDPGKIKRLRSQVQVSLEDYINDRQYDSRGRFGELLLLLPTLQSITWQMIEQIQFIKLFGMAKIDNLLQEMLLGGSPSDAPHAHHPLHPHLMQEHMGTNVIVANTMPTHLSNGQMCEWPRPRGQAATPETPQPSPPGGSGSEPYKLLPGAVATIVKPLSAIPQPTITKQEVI
Test: HNF4-alpha DNA association modulation – biochemical, fluorescence polarization, FITC-DNA, primary screen (AID 1224865)
Details: HNF4a-FITC DNA binding, 1 h, at 10 µM, stronger effect = higher value

Row | SMILES | activity change
1 | Cc1nc(SCC(=O)N2CC(=O)Nc3ccccc32)c2c(C)c(C)sc2n1 | -0.27% (inactive)
2 | C[C@@H]1CN([C@H](C)CO)C(=O)c2cc(Br)cnc2O[C@@H]1CN(C)Cc1cncnc1 | 3.08% (inactive)
3 | Cc1nc(SCC(=O)Nc2cc(C)on2)c2c(C)c(C)sc2n1 | 49.9% (active)
4 | O=C1CCC(C(=O)N2CCCCO2)CN1Cc1cccc(C(F)(F)F)c1 (configuration not stated) | 1.26% (inactive)
5 | O=C(OC(C(=O)NC1CCCC1)c1ccc(F)cc1)c1ccno1 (configuration not stated) | -0.09% (inactive)
6 | Clc1cccc(Cc2c(-c3cccc(Cl)c3)nc3ccc(Cl)cn23)c1 | 8.89% (inactive)
7 | O=C(NC1CCCC1)C1c2ccccc2OCC(=O)N1CC(F)(F)F (configuration not stated) | 2% (inactive)
8 | COc1ccc(NC2=CC(=S)NC(C)(C)C2)cc1 | 39.2% (active)
9 | COc1cc(C)c(CN2CCN(C(=O)CCC(=O)c3ccc(C)s3)CC2)cc1OC | -0.43% (inactive)
10 | CCN(CC(=O)NCc1cccs1)C(=O)/C=C/c1ccc(C)cc1 | 0.98% (inactive)
11 | Cc1oc2nc(SCC(=O)Nc3ccc(S(N)(=O)=O)cc3)nc(NC(=O)c3ccccc3)c2c1C | -0.08% (inactive)
12 | COc1ccccc1CCNC(=O)CN1C(=O)NC2(CCCC2)C1=O | 1.6% (inactive)
13 | O=C(CC1Nc2ccccc2NC1=O)Nc1ccccc1 (configuration not stated) | 7.95% (inactive)
14 | CCN1/C(=C\c2ccc3ccccc3[n+]2CC)Sc2cc(C)ccc21 | 81.5% (active)
15 | Cc1nc2ccccc2nc(=O)c1NNc1ccc([N+](=O)[O-])cc1 | 71% (active)
16 | CCc1nnc(NC(=O)c2ccco2)s1 | 0.04% (inactive)
17 | CC(=O)c1c(C)[nH]c(C(=O)OCC(=O)NCCC(C)C)c1C | -3.31% (inactive)
18 | COCCNC(=O)c1cc2c(Br)ccc(Br)c2nc1N | -2.58% (inactive)
19 | CCOC(=O)c1cc(NC(=O)c2ccc(Cl)cc2)c(=O)oc1-c1ccccc1 | -0.75% (inactive)
20 | CCOc1ccc(Oc2nc(C)cc(OC)n2)nn1 | 0.35% (inactive)
21 | CC(C)Oc1ccc(C(=O)NCC(=O)Nc2ccc3c(c2)CCC3)cc1 | -0.66% (inactive)
22 | CCN(/N=C/c1ccc(N(C)C)cc1)c1nc2ccccc2[nH]1 | -0.96% (inactive)
23 | COc1ccc(CNC(=O)CN(Cc2ccc(Cl)cc2)S(C)(=O)=O)cc1 | 1.96% (inactive)

Row | SMILES | activity change
24 | COc1cc(C=NC2CCCCC2)ccc1O | 1.88% (inactive)
25 | CCOC(=O)C1CCN(C(=O)C2CCN(S(=O)(=O)CC)CC2)CC1 | -4.66% (inactive)
26 | O=c1cc(CN2CCCCCCC2)c2c(ccc3ccccc32)o1 | -1.79% (inactive)
27 | Cc1nc(SCC(=O)N2CCc3ccccc3C2)c2c(C)c(C)sc2n1 | -0.31% (inactive)
28 | CCOc1[nH]n(-c2ccc(Cl)cc2)c(=O)c1C=Nc1ccc(O)cc1 | -5.55% (inactive)
29 | CCCN(CCC)c1nc2c(C)cccn2c(=O)c1/C=C1/SC(=S)N(Cc2ccco2)C1=O | 8.02% (inactive)
30 | O=C1/C(=C/c2coc3ccc(O)cc3c2=O)SC(=S)N1c1ccccc1 | 55.6% (active)
31 | COc1ccc(C2COC(=O)C2=N)c(NC(=O)c2ccccc2)c1 (configuration not stated) | -5.12% (inactive)
32 | CC[n+]1cc(C)ccc1/C=C/c1ccc(N(C)C)cc1 | 76.1% (active)
33 | CCn1c(/C=C/c2ccc([N+](=O)[O-])o2)nc2ccccc2c1=O | 92.1% (active)
34 | Cc1ccn2c(c1)nc(=O)c1cc(S(=O)(=O)N3CCC(C)CC3)ccc12 | 4.48% (inactive)
35 | Cc1sc2nc(-c3ccccc3F)oc(=O)c2c1C | 0.82% (inactive)
36 | O=C(O)C1CCC(CNS(=O)(=O)c2ccc(Br)cc2)CC1 (configuration not stated) | 1.62% (inactive)
37 | COCCCn1c(=O)/c(=C/c2ccccc2OC(C)C)s/c1=C(\C#N)C(=O)Nc1ccc(C(=O)O)cc1 | 21.5% (inactive)
38 | Cc1cc(NC(=O)CSc2nc(=O)cc(N)n2-c2ccc(F)cc2)no1 | -1.93% (inactive)
39 | Cc1cccc(NS(=O)(=O)c2ccc([N+](=O)[O-])cc2)n1 | 0.15% (inactive)
40 | Cc1cc(NC(=O)CSc2nnnn2-c2ccc(F)cc2)no1 | 2.72% (inactive)
41 | CCc1ccc(C2C(C#N)=C(N)N(N(C)C)C3=C2C(=O)CCC3)s1 (configuration not stated) | 0.21% (inactive)
42 | CC1C(=O)Nc2ccccc2N1C(=O)c1ccc(F)cc1F (configuration not stated) | 2.72% (inactive)
43 | CCN(CC)C(=O)CSC(Nc1cccc(F)c1)=C(C#N)C#N | 44.9% (active)
44 | O=C(COC(=O)c1cc(S(=O)(=O)N2CCOCC2)ccc1F)NC1CC1 | -0.17% (inactive)
45 | O=C(Nc1ccccc1)c1ccccc1Br | -2.18% (inactive)
46 | CC(=O)c1cc(NC(=O)c2ccccc2)c(=O)oc1/C=C/N(C)C | 102% (active)

Row | SMILES | activity change
47 | Cc1ccccc1CN1CCN(C(=O)c2cccc(F)c2)CC1 | 3.17% (inactive)
48 | Fc1cccc(Cc2c(-c3cccc(Cl)c3)nc3ccc(Br)cn23)c1 | 42.3% (active)
49 | Cc1ccc(N2C(=O)C(CC(=O)Nc3cccc(F)c3)N(CCc3ccncc3)C2=O)cc1 (configuration not stated) | 0.66% (inactive)
50 | CCOC(=O)C1CCCN(C(=O)CSc2nnc3nc(C)cc(C)n23)C1 (configuration not stated) | -2.41% (inactive)
51 | O=C(COC(=O)/C=C/c1ccc(S(=O)(=O)N2CCCCCC2)cc1)NCc1ccccc1Cl | -2.22% (inactive)
52 | CN(C)c1ccc(/C=C2\NC(=S)N(Cc3ccccc3)C2=O)cc1 | 128% (inactive)
53 | CCCCCCCNc1nc(Cl)nc(NCCO)n1 | 1.28% (inactive)
54 | CCOC(=O)[C@@H]1[C@H]2COc3cc(OC)ccc3[C@H]2N2C(=O)N(c3ccc(F)cc3)C(=O)[C@]12C | -1.52% (inactive)
55 | COC(=O)[C@]1(C)N[C@H](c2ccc(-c3ccc(Cl)c(Cl)c3)cc2)[C@@H]2C(=O)N(C)C(=O)[C@@H]21 | -0.96% (inactive)
56 | COc1ccc(Cn2cccc(NC(=O)Nc3ccc(C#N)cc3)c2=O)cc1 | -3.37% (inactive)
57 | COc1ccc(-c2nc3cc(C)ccn3c2NC2CCCCC2)cc1SC1CCCCC1 | 47.8% (active) and 27.6% (inactive)
58 | COc1ccc(-c2ccc(C(=O)NCCN3CCOCC3)c3occc23)c(C)c1 | -3.94% (inactive)
59 | Cc1ccc(CSCC2Nc3ccc(C(=O)N4CCN(c5ccc(F)cc5)CC4)cc3NC2=O)cc1 (configuration not stated) | 37.8% (active)
60 | C=CCn1c(SCC(=O)NC23CC4CC(CC(C4)C2)C3)nc(O)cc1=O | 2.14% (inactive)
61 | O=C(CCN1C(=O)c2ccccc2C1=O)NNC(=O)c1ccc(Cl)cc1Cl | -1.42% (inactive)
62 | O=C(CC1SC(=Nc2ccccc2F)N(CCN2CCOCC2)C1=O)Nc1ccc(F)cc1F (configuration not stated) | 2.99% (inactive)
63 | COc1ccc(CCNS(=O)(=O)c2cn(C)nc2C)cc1 | 1.38% (inactive)
64 | CCOC(=O)N1CCN(C(=O)C2CCN(S(C)(=O)=O)CC2)CC1 | 30.5% (active)
65 | COc1cc(=O)[nH]c(=O)n1C(=O)Cc1ccccc1 | 2.22% (inactive)
66 | Cc1nc(N)sc1N=Nc1c(C)n(C)n(-c2ccccc2)c1=O | 6.08% (inactive)
67 | NC(=O)Cn1nc([N+](=O)[O-])nc1Oc1ccc(Br)cc1 | 3.81% (inactive)
68 | Cc1ccc2nc(-c3cccnc3)c(NC3CCCC3)n2c1 | 6.3% (inactive)
69 | COc1ccccc1N1CCN(C(=O)C(=O)N/N=C/c2ccccc2F)CC1 | -1.71% (inactive)

Row | SMILES | activity change
70 | COc1cccc(/C=C/C(=O)OCC(=O)N2CCCc3ccccc32)c1 | -0.26% (inactive)
71 | COc1cc(/C=C2/SC(=S)N(Cc3ccccc3)C2=O)cc(OC)c1O | 48.1% (active)
72 | CCn1c(SCC(=O)Nc2ccc3c(c2)OCCO3)nc2c(c1=O)SC(C)C2 (configuration not stated) | 1.48% (inactive)
73 | Cc1cccc(NC(=O)c2ccc(S(=O)(=O)N(C)CC3CCCO3)cc2)c1C (configuration not stated) | -0.21% (inactive)
74 | COC(=O)CSc1ccc2nnc(CCNS(=O)(=O)c3ccc(C)cc3)n2n1 | -1.91% (inactive)
75 | CN1C(=O)C(CC(N)=O)N(NC(=O)c2ccc(Cl)cc2)C1=S (configuration not stated) | -1.5% (inactive)
76 | CCOC(=O)C1CCN(C(=O)C2CCN(S(=O)(=O)N3CCCC3)CC2)CC1 | -3.6% (inactive)
77 | COC(=O)c1c(NC(=O)CN2CCN(S(=O)(=O)c3ccccc3[N+](=O)[O-])CC2)sc2c1CCC(C)C2 (configuration not stated) | 0.7% (inactive)
78 | O=C(Nc1ccc(Br)cc1)c1cc(S(=O)(=O)Nc2ccccn2)ccc1Cl | 0.97% (inactive)
79 | Cc1cccc(C)c1NC(=O)C(c1cccc2ccccc12)n1c(=O)c(-c2ccco2)nc2ccccc21 (configuration not stated) | 32.4% (inactive)
80 | CCn1nnc(NC(=O)c2c(OC)cccc2OC)n1 | 0.86% (inactive)
81 | COc1ccc(C(C)=O)cc1COC(=O)Cn1cnc2ccccc2c1=O | 3.19% (inactive)
82 | COc1cc(O)c2c(=O)c3c(O)c(O)ccc3oc2c1OC | 3.57% (inactive)
83 | Cc1ccc(-c2csc(NC(=O)Cn3[nH]c(=O)c4ccccc4c3=O)n2)cc1 | 50% (active)
84 | O=C1Nc2cc(C(=O)N3CCN(c4ccc(F)cc4)CC3)ccc2NC1CSCc1cccc(F)c1 (configuration not stated) | 102% (active)
85 | CCOC(=O)c1cccc(NC(=O)c2ccc(F)cc2F)c1 | 7% (inactive)
86 | CCOC(=O)/C(C#N)=C/c1ccc(N2CCCCC2)cc1 | 42.2% (active)
87 | Cc1ccc(C(=O)OCC(=O)NC2CCCCCCC2)cc1C | -0.78% (inactive)
88 | O=C(Nc1cccc(-c2nc3ccccc3[nH]2)c1)c1ccc(C(=O)Nc2cccc(-c3nc4ccccc4[nH]3)c2)cc1 | 81.8% (active)
89 | O=C(CSc1nnc(Cn2cnc3ccccc32)o1)c1ccccc1 | 1.06% (inactive)
90 | CN(C)C(=O)CCC(=O)N1CCCCC1C(=O)Nc1ccc(Oc2ccccc2F)cc1 (configuration not stated) | 1.87% (inactive)
91 | Cc1ccc(CSCC(=O)N(C)CC(=O)Nc2cccc(F)c2)cc1 | -2.3% (inactive)
92 | COc1cc(/C=C(\C#N)c2nc3ccccc3[nH]2)ccc1O | 50.5% (active)
